WRN helicase inh – blocks human WRN helicase; Q14191; WRN helicase unwinding, fluorescent forked duplex, kinetic; Potency, µM (top dose mostly 114 µM), without a hit: top-dose activity change, negative = inhibition, actives largely listed as inhibitors; 360,000 tested, 0.46% active; note: % is set by controls: 0 for no effect and ±100 for the full control effect; nearly all actives have a fitted effect of over 55% in size
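Primary qHTS, 1536-well format. 20 nM WRN + compound, 15 min RT; start with 100 nM forked fluorophore/quencher duplex, 2 mM ATP (final); kinetic read ex 525/em 598 nm.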
POLB inh – inhibitors of human DNA polymerase beta | P06746 | Pol beta primer extension/strand displacement, fluorescence kinetic | Potency, µM (top dose mostly 114 µM), for inactives: top-dose activity change, negative = inhibition, most hits filed as inhibitors | 340,000 tested, 1.3% active | AID 485314; note: % is set by controls: 0 for no effect and ±100 for the full control effect
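Pol beta (10 nM) and compounds were preincubated 15 min at room temperature, then 50 nM substrate (final) started primer extension/strand displacement. Reads were taken at 0 and 10 min; concentration-response data were fitted to a four-parameter Hill equation.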
FEN1 inhibitor – blocks human flap endonuclease 1 | P39748 | Recombinant FEN1 flap cleavage, fluorescence, 15 min | Potency, µM (highest dose often 114 µM), for the others: at the top dose activity change, negative = inhibition, actives largely listed as inhibitors | 390,000 tested, 0.35% active | AID 588795; note: % is set by controls: 0 for no effect and ±100 for the full control effect; nearly all actives have a fitted effect of over 65% in size
Target sequence (P39748 whole entry, looked up): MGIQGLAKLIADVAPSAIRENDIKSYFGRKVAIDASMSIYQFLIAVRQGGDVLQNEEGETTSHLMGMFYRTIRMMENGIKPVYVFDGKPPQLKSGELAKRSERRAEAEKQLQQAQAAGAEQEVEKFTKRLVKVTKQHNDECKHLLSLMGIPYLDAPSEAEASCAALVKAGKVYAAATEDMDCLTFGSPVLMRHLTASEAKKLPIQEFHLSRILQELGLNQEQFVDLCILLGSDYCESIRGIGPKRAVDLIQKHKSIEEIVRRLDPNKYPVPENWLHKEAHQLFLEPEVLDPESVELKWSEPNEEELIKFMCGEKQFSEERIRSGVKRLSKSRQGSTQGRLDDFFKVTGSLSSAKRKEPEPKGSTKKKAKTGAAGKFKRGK
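Compounds are tested as a concentration series against 10 nM FEN1; after a 15 min room-temperature preincubation, 50 nM substrate starts cleavage, with plate reads at 0 and 15 min. Normalized responses are fitted by a Hill equation.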
POLH inh – inhibitors of human DNA polymerase eta; Potency, µM (titrated, usually from 114 µM), for the others: top-dose activity change, negative = inhibition, hits mostly inhibitors; 390,000 tested, 1.2% active; AID 588591; recombinant Pol eta, fluorescent DNA replication assay; note: % is set by controls: 0 for no effect and ±100 for the full control effect
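Pol eta (10 nM) was preincubated with compounds for 15 min at room temperature, after which fluorescent replication substrate (50 nM final) was added to start the reaction. Fluorescence was read kinetically at 0 and 10 min.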
POLK inh – inhibitors of human DNA polymerase kappa. Q9UBT6. purified Pol kappa, fluorescent DNA synthesis assay, 10 min. Potency, µM (series often up to 107 µM), inactives show at the highest dose activity, negative = inhibition, usual class: inhibitors. 400,000 tested, 0.53% active; note: % is set by controls: 0 for no effect and ±100 for the full control effect
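Pol kappa 10 nM + cpd, 15 min RT; start w/ substrate 50 nM final; fluorescence kinetic read, 0 and 10 min. Neg ctrl: buffer, no enzyme.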
POLI inh – DNA polymerase iota (human) inhibition | Q9UNA4 | Pol iota fluorescent replication assay, 10 min | Potency, µM (titrated, usually from 115 µM), inactives show at the top dose activity, negative = inhibition, hits mostly inhibitors | 390,000 tested, 1% active
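Pol iota at 10 nM preincubated 15 min with compounds at room temperature; reaction started with fluorescent substrate, 50 nM final. Fluorescence read kinetically at 0 and 10 min; buffer-only wells as negative control.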
* hit, by the source's call; ? = inconclusive; nt = no result given; ! = not confirmed by another sample; [ ] = dose if it differs, or a comment. A selection: hits, their analogues and other compounds. The true share with any hit is near 2.4%. Calls come from the whole dose curve; as a rule, active = well fitted curve in the direction sought with a large enough effect; inconclusive = small, poorly fitted or top-dose-only effect, or another doubt; inactive = no such curve, though single readings can be large; an effect the other way counts as inactive or inconclusive. Potency is the fitted concentration of half-maximal effect.

SMILES	WRN helicase inh	POLB inh	FEN1 inhibitor	POLH inh	POLK inh	POLI inh
Cc1c(NC(=O)C(C)OC(=O)c2c3c(nc4ccccc24)CCC3)c(=O)n(-c2ccccc2)n1C (configuration not stated)	?	?	-2.9%	50.1µM*	-24.2%	31.6µM*
Cc1cccc2sc(N(Cc3cccnc3)C(=O)C3CCCCC3)nc12	nt	-15.2%	-3.5%	-17.2%	-5.9%[60.1 µM]	-8.8%
CCCNC(=O)c1ccc(-c2nc3ccccc3s2)s1	-16.3%	15.8µM*	4.9%	?	-10.0%	?
Oc1ccc(-c2csc(Nc3ccccn3)n2)cc1O	-9.6%[11.6 µM]	7.94µM*	-23.8%	17.8µM*	?	?
CC(C)CCn1c(SCC(=O)N2CC(=O)Nc3ccccc32)nc2scc(-c3cccs3)c2c1=O	-11.6%	22.4µM*	3.3%	?	?	?
O=C(COCc1cc(-c2ccc3c(c2)OCO3)on1)N1CCN(c2ccc(F)cc2)CC1	0.3%	13.0%	3.9%	-3.5%	-0.7%	79.4µM*
COc1ccc(-n2nc3cc(C)c(NC(=O)Cc4ccc(Cl)cc4)cc3n2)cc1	nt	11.9%	17.1%	-20.4%	-9.6%	24.5%
Cc1nc(-c2ccncc2)sc1C(=O)Nc1ccc(Br)cc1	-4.3%	15.8µM*	15.9%	-18.6%	-7.2%	42.3%
O=C(CCc1ccc(O)c(O)c1)N/N=C/c1ccc2c(c1)OCO2	-0.3%[11.6 µM]	70.8µM*	0.9%	0.0%	?	79.4µM*
O=C(O)CCc1ccc(-c2cccs2)n1NC(=O)c1cccs1	2.0%	?	10.9%	-19.6%	2.7%	-0.4%
O=C(CN1C(=O)/C(=C/c2cccc(Br)c2)SC1=S)NCCCN1CCOCC1	79.4µM*	1.2%	-16.5%	?	-23.3%	?
O=C(/C=C/c1cccnc1)c1cc(F)ccc1O	2.0%	27.2%	-5.4%	-5.0%	15.0%	38.2%
Nc1cccc2c1C(=O)N(C(=O)/C=C/c1cccc(F)c1)C2=O	-22.1%[11.6 µM]	13.9%	6.8%	?	-11.3%	?
Cc1ccccc1CSCC(=O)NNC(=S)NCC1CCCO1 (configuration not stated)	-24.7%	?	-13.8%	-10.9%	-32.9%	89.1µM*
COc1ccc(CNc2nc(Cl)nc3nc[nH]c23)cc1	nt	nt	?	nt	-1.1%	?
CC(=O)OC1(C(F)(F)F)Oc2ccccc2NC1=O (configuration not stated)	-2.1%	79.4µM*	?	-4.5%	-8.6%	-8.0%
CC(C)n1c(SCC(=O)Nc2nncs2)nnc1-c1ccco1	?	20µM*	?	7.94µM*	79.4µM*	15.8µM*
CCc1cc(=O)oc2cc(C)c3c(-c4ccc(F)cc4)coc3c12	nt	8.7%	-15.6%	-11.9%	-5.6%	-2.1%
NC(=O)NC(=O)COC(=O)c1ccc(OC(F)(F)F)cc1	-3.3%	30.6%	21.5%	0.3%	-6.5%	2.8%
OCCn1c(CSc2nnc(-c3ccco3)n2-c2ccccc2)nc2ccc(Cl)cc21	-19.7%	20µM*	-14.7%	?	1.7%	?
COC(=O)c1c(C)cc(O)cc1O	7.8%	nt	-0.2%	-13.7%	21.1%	20.2%
CCC(=O)OCOc1ccc(/C=C2/CCC(CN(C)C)C2=O)cc1 (configuration not stated)	11.2µM*	nt	-15.0%	12.6µM*	-8.9%	?
CN(C)c1ccc(C=c2c3ccccc3n3c2cc(-c2ccc(Cl)cc2)[n+]3C)cc1	28.2µM*	nt	22.4µM*	?	-10.8%	?
CCOC(=O)c1ccccc1NC(=O)CSc1nc2ncccc2o1	nt	4.7%	1.0%	-11.5%	-2.7%	21.7%
CC(C)C(N)c1csc(Nc2ccc(C(=O)NCCCO)cn2)n1 (configuration not stated)	-5.6%	nt	nt	nt	nt	nt
COc1cccc2c1Oc1ncccc1N(C(=O)CCC(=O)NCc1cccc(C)c1)C2	-5.9%[11.6 µM]	27.2%	-7.7%	-7.1%	-45.0%	39.8µM*
COc1cc(/C=C2/C(=N)N3N=C(C)SC3=NC2=O)ccc1OS(=O)(=O)c1ccc(C)cc1	-29.1%	-2.9%	-3.5%	-16.8%	-4.4%	?
N/C(=N\OC(=O)c1ccc(Cl)cc1Cl)c1ccccn1	-0.1%	-11.6%	-5.7%	-9.9%	-28.0%	-1.4%
